The values below come from PubChem BioAssay (EPA / NIEHS).

SMILES strings stand for the structures. The source made the active and inactive calls. Rule for the calls: active = hit-call score of the fitted dose curve at least 0.9, where 1 is the maximum; inactive = score below 0.9.

Read-out in assay [1]: urokinase plasminogen activator (uPA), PLAU (gene 5328)
The experiment in a line: BSK_KF3CT_uPA: BioMAP Diversity Plus: KF3CT Assay for urokinase plasminogen activator (uPA) Biomarker Activity (AID 2283075). As to conditions: primary human keratinocytes with fibroblasts; actives raise or lower the signal. A digest of the protocol:
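ELISA readout of uPA, analyzed for signal gain or loss relative to DMSO, from a human primary keratinocyte–foreskin fibroblast co-culture measured 24 h after chemical treatment.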

Read-out in assay [2]: CD40, CD40 (gene 958)
Put plainly: BSK_LPS_CD40: BioMAP Diversity Plus: LPS Assay for CD40 Biomarker Activity (AID 2283076). As to conditions: primary human HUVEC with PBMC; actives raise or lower the signal. An outline of the steps:
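Primary human umbilical vein endothelial cells co-cultured with peripheral blood mononuclear cells, LPS-stimulated, were dosed with chemical and read 24 h later. CD40 levels were measured by ELISA and fitted bidirectionally against DMSO as negative control and baseline.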

Read-out in assay [3]: E-selectin (Homo sapiens) (UniProt P16581)
Put plainly: BSK_LPS_Eselectin: BioMAP Diversity Plus: LPS Assay for Eselectin Biomarker Activity (AID 2283077). The conditions noted are these: primary human HUVEC with PBMC; actives raise or lower the signal. A digest of the protocol:
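Human umbilical vein endothelial cells co-cultured with peripheral blood mononuclear cells under LPS stimulation; E-selectin measured by ELISA 24 h after chemical dosing. Activity fitted bidirectionally against DMSO as negative control and baseline.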

Read-out in assay [4]: Interleukin-8 (IL8), CXCL8 (gene 3576)
The experiment in a line: BSK_LPS_IL8: BioMAP Diversity Plus: LPS Assay for Interleukin-8 (IL8) Biomarker Activity (AID 2283078). The conditions noted are these: primary human HUVEC with PBMC; actives raise or lower the signal. A digest of the protocol:
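Human umbilical vein endothelial cells co-cultured with PBMC were stimulated with LPS; IL-8 levels were measured by ELISA 24 h after chemical dosing. Activity was fitted bidirectionally against DMSO as negative control and baseline.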

Assay [5] in a line: BSK_LPS_SRB: Viability Assessment in the BioMAP Diversity Plus: LPS Assay (AID 2283079).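 Note: total protein by sulforhodamine B absorbance as a cytotoxicity measure; measured one day after compound addition; fitted in both directions against DMSO so loss or gain of signal counts.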 As to conditions: primary human HUVEC with PBMC. An outline of the steps: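 Human umbilical vein endothelial cells co-cultured with PBMC (LPS system) were dosed for 24 h. Total protein was stained with 0.1% sulforhodamine B after 10% TCA fixation, read at 560 nm, and fitted bidirectionally against DMSO baseline.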

Read-out in assay [6]: Interleukin-1 alpha (IL1a), IL1A (gene 3552)
Put plainly: BSK_LPS_IL1a: BioMAP Diversity Plus: LPS Assay for Interleukin-1 alpha (IL1a) Biomarker Activity (AID 2283080). The conditions noted are these: primary human HUVEC with PBMC; actives raise or lower the signal. A digest of the protocol:
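Human umbilical vein endothelial cells co-cultured with peripheral blood mononuclear cells were LPS-stimulated and exposed to test chemicals for 24 h. IL-1 alpha was quantified by ELISA, with bidirectional curve fitting against DMSO as the negative control and baseline.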

Read-out in assay [7]: Monocyte Chemoattractant Protein-1 (MCP1), CCL2 (gene 6347)
Put plainly: BSK_LPS_MCP1: BioMAP Diversity Plus: LPS Assay for Monocyte Chemoattractant Protein-1 (MCP1) Biomarker Activity (AID 2283081). As to conditions: primary human HUVEC with PBMC; actives raise or lower the signal. A digest of the protocol: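 HUVEC plus PBMC co-culture (human primary cells, LPS system) exposed to test chemical for 24 h; MCP-1 measured by ELISA. Bidirectional curve fitting against DMSO baseline; parallel SRB total-protein staining flags overt cytotoxicity.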

The nature of assay [8]: BSK_LPS_PGE2: BioMAP Diversity Plus: LPS Assay for Prostaglandin E2 (PGE2) Biomarker Activity (AID 2283082). The conditions noted are these: primary human HUVEC with PBMC; actives raise or lower the signal. An outline of the steps: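 LPS-activated HUVEC/PBMC co-culture; cmpd dosed, 24 h; PGE2 by ELISA; bidirectional fit vs DMSO; SRB (0.1%, TCA-fixed, 560 nm) in parallel plates for overt cytotox.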

Read-out in assay [9]: Macrophage colony-stimulating factor (MCSF), CSF1 (gene 1435)
Put plainly: BSK_LPS_MCSF: BioMAP Diversity Plus: LPS Assay for Macrophage colony-stimulating factor (MCSF) Biomarker Activity (AID 2283083). As to conditions: primary human HUVEC with PBMC; actives raise or lower the signal. An outline of the steps:
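Human umbilical vein endothelial cells co-cultured with peripheral blood mononuclear cells were exposed to compound for 24 h. M-CSF levels were measured by ELISA, and bidirectional curve fitting used DMSO as the negative control and baseline.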

Read-out in assay [10]: Tissue Factor, F3 (gene 2152)
The experiment in a line: BSK_LPS_TissueFactor: BioMAP Diversity Plus: LPS Assay for Tissue Factor Biomarker Activity (AID 2283084). As to conditions: primary human HUVEC with PBMC; actives raise or lower the signal. An outline of the steps: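 Human umbilical vein endothelial cells co-cultured with peripheral blood mononuclear cells were dosed and stimulated with LPS. Cell-surface CD142 was quantified by ELISA at 24 h. Activity was fitted bidirectionally against DMSO baseline.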

Read-out in assay [11]: Tumor necrosis factor (Homo sapiens) (UniProt P01375)
Put plainly: BSK_LPS_TNFa: BioMAP Diversity Plus: LPS Assay for Tumour Necrosis Factor alpha (TNFa) Biomarker Activity (AID 2283085). As to conditions: primary human HUVEC with PBMC; actives raise or lower the signal. A digest of the protocol:
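Read-out is ELISA of TNFa in primary human endothelial cell–PBMC co-cultures at 24 h after compound. Activity in either direction was fitted against DMSO.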

Read-out in assay [12]: Vascular cell adhesion molecule 1 (VCAM1), VCAM1 (gene 7412)
The experiment in a line: BSK_LPS_VCAM1: BioMAP Diversity Plus: LPS Assay for Vascular cell adhesion molecule 1 (VCAM1) Biomarker Activity (AID 2283086). As to conditions: primary human HUVEC with PBMC; actives raise or lower the signal. A digest of the protocol:
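HUVEC + PBMC co-culture, LPS system; compound 24 h; VCAM-1 by ELISA; bidirectional fit vs DMSO control; parallel SRB (0.1%, TCA-fixed, 560 nm) for cytotoxicity.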

Read-out in assay [13]: CD38, CD38 (gene 952)
Put plainly: BSK_SAg_CD38: BioMAP Diversity Plus: SAg Assay for CD38 Biomarker Activity (AID 2283087). The conditions noted are these: primary human HUVEC with PBMC; actives raise or lower the signal. A digest of the protocol:
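Human HUVEC plus PBMC co-culture stimulated with superantigen; CD38 measured by ELISA 24 h after chemical dosing. Fluorescence read-out, bidirectional fit against DMSO; cytotoxicity tracked in parallel by SRB and Alamar Blue.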

Read-out in assay [14]: CD40, CD40 (gene 958)
The experiment in a line: BSK_SAg_CD40: BioMAP Diversity Plus: SAg Assay for CD40 Biomarker Activity (AID 2283088). As to conditions: primary human HUVEC with PBMC; actives raise or lower the signal. An outline of the steps: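 Human umbilical vein endothelial cells co-cultured with PBMC; CD40 levels measured by ELISA with fluorescence read-out 24 h after chemical dosing. Gain or loss of signal fitted bidirectionally against DMSO baseline.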

Read-out in assay [15]: CD69, CD69 (gene 969)
The experiment in a line: BSK_SAg_CD69: BioMAP Diversity Plus: SAg Assay for CD69 Biomarker Activity (AID 2283089).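 For AC50: cell surface CD69 protein quantified by ELISA with fluorescence detection.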 As to conditions: primary human HUVEC with PBMC; actives raise or lower the signal. An outline of the steps:
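Endothelial/PBMC co-culture; chemical added; 24 h incubation; CD69 ELISA with fluorescence detection; bidirectional fit vs DMSO.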

Read-out in assay [16]: Monocyte Chemoattractant Protein-1 (MCP1), CCL2 (gene 6347)
Put plainly: BSK_SAg_MCP1: BioMAP Diversity Plus: SAg Assay for Monocyte Chemoattractant Protein-1 (MCP1) Biomarker Activity (AID 2283090). As to conditions: primary human HUVEC with PBMC; actives raise or lower the signal. An outline of the steps:
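MCP-1 levels in the endothelial–PBMC SAg co-culture were quantified by ELISA at 24 h post-dosing; both increases and decreases versus DMSO scored. Cytotoxicity monitored by SRB total protein in parallel cultures.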

Read-out in assay [17]: E-selectin (Homo sapiens) (UniProt P16581)
Put plainly: BSK_SAg_Eselectin: BioMAP Diversity Plus: SAg Assay for Eselectin Biomarker Activity (AID 2283091). As to conditions: primary human HUVEC with PBMC; actives raise or lower the signal. An outline of the steps:
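HUVEC co-cultured with PBMC, compound dosed then read at 24 h; E-selectin measured by ELISA. Activity fitted bidirectionally against DMSO as negative control and baseline.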

Read-out in assay [18]: Monokine induced gamma interferon (MIG), CXCL9 (gene 4283)
The experiment in a line: BSK_SAg_MIG: BioMAP Diversity Plus: SAg Assay for Monokine induced gamma interferon (MIG) Biomarker Activity (AID 2283092). The conditions noted are these: primary human HUVEC with PBMC; actives raise or lower the signal. A digest of the protocol:
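Measures CXCL9 protein by ELISA in a human vascular primary-cell co-culture (umbilical vein endothelium with PBMC) 24 h after chemical addition. Activity is scored up or down from the DMSO control.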

Read-out in assay [19]: Interleukin-8 (IL8), CXCL8 (gene 3576)
The experiment in a line: BSK_SAg_IL8: BioMAP Diversity Plus: SAg Assay for Interleukin-8 (IL8) Biomarker Activity (AID 2283094). The conditions noted are these: primary human HUVEC with PBMC; actives raise or lower the signal. A digest of the protocol:
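ELISA read-out of IL-8 in a primary human vascular co-culture (umbilical vein endothelium plus PBMC), taken 24 h after compound addition. Values derive from bidirectional fits against DMSO negative controls.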

Assay [20] in a line: BSK_SAg_PBMCCytotoxicity: PBMC Cytotoxicity Assessment in the BioMAP Diversity Plus: SAg Assay (AID 2283093).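 Note: PBMC viability measured as Alamar Blue reduction fluorescence at 546/580 nm; fitted both ways against DMSO so a hit may be loss or gain of signal.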 As to conditions: primary human HUVEC with PBMC. An outline of the steps: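 Compound added to 75,000 PBMC/well for 1 h; SEB and TSST-1 then added at 20 ng/mL final each; 90 h incubation; Alamar Blue 6 h; read 546/580 nm ex/em. Activity fitted bidirectionally relative to DMSO baseline.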

Chain of Tumor necrosis factor (Homo sapiens) (P01375 whole entry, looked up): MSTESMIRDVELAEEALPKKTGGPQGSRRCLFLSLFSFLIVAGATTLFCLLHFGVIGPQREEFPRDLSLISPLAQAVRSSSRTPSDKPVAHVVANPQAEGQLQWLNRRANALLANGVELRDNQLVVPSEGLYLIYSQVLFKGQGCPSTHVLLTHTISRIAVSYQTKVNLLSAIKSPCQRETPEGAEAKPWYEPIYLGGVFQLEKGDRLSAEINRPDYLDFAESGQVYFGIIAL
Chain of E-selectin (Homo sapiens) (P16581 whole entry, looked up): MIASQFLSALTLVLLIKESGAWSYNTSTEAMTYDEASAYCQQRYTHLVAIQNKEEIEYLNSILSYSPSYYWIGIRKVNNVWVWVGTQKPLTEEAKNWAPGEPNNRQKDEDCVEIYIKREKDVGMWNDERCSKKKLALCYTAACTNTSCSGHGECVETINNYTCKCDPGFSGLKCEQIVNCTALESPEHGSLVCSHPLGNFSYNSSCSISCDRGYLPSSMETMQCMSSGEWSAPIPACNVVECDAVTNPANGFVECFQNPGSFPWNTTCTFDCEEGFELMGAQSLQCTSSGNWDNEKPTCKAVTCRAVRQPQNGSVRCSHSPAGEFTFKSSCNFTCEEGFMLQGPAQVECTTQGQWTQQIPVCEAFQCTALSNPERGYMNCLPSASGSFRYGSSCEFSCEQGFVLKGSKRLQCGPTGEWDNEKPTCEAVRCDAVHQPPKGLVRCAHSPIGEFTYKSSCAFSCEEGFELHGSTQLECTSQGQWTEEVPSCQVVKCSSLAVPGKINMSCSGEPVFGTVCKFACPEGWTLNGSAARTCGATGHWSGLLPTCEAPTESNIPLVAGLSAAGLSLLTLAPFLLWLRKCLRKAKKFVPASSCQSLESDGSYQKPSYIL

Usually AC50 stands for the concentration giving half of the maximal activity seen. In the case of `O=C1OC(c2ccc(O)cc2)(c2ccc(O)cc2)c2ccccc21`, the outcome in [1], in [3], in assay [6], in assay [7], in [8] and in assay [10] was inactive. Moreover, the half-maximal activity concentration (AC50) in assay [2] is 31.5 µM (active); in [4], 20 µM (active); in assay [5], 31.9 µM (active); in [9] it was 31.1 µM (active); in assay [11], 20 µM (active); in assay [12], 30.7 µM (active). In addition, the half-maximal activity concentration (AC50) was 28.7 µM (active) in [13]; 29 µM (active) in assay [14]; 20 µM (active) in assay [15]; 23 µM (active) in assay [16]; 23.8 µM (active) in assay [17]; 36.8 µM (active) in assay [18]. For the same compound, in [19], the concentration at half-maximal activity (AC50) was 20 µM (active).
`O=C1c2c(O)cccc2Cc2cccc(O)c21`: the half-maximal activity concentration (AC50) in assay [1] is 27.8 µM (active). The outcome in [2], in assay [3], in [4], in [5], in assay [6] and in assay [7] was inactive. Further, the result in assay [8], in assay [9], in assay [10], in [11], in assay [12] and in assay [13] was inactive. Also, the outcome in [14], in assay [15], in [16], in assay [17], in assay [18] and in [19] was inactive.
As to `CCCCCCCCCC[N+](C)(C)[O-]`, the outcome in assay [1], in assay [2], in assay [3], in assay [4], in [5] and in assay [6] was inactive. For the same compound, the result in assay [7], in assay [8], in assay [9], in assay [10], in [11] and in assay [13] was inactive. The result in assay [14], in assay [15], in assay [16], in [17], in [18] and in [20] was inactive. The result in assay [19] was inactive. Moreover, the AC50 in assay [12] is 35.5 µM (active).
